Compound in the assay: Nc1ncnc2c1ncn2[C@@H]1O[C@H](COP(=O)(O)OP(=O)(O)OP(=O)(O)O)[C@@H](O)[C@H]1O [adenosine 5'-triphosphate]
As to the kind of experiment: log2 fold change of tryptic peptide abundance, ligand vs vehicle (limited proteolysis) (log2 ratio); higher = more trypsin-susceptible (destabilized). The settings on record: ligand concentration: 5 mM; sample: E. coli desalted lysate; replicate design: treated before aliquoting. The procedure: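 HT-PELSA: desalted E. coli K-12 BW25113 lysate (with 12 mM MgCl2) incubated with 5 mM ATP (pH 7) or water for 30 min at 25 C, then a 4 min trypsin pulse at 22 C. Peptides were quantified by DIA-MS (4 replicates). Value is the peptide log2 fold change (treated/control); negative = stabilized. Scale: negative = ligand-stabilized region.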
Sequence of UniProt P46850 (P46850 whole entry): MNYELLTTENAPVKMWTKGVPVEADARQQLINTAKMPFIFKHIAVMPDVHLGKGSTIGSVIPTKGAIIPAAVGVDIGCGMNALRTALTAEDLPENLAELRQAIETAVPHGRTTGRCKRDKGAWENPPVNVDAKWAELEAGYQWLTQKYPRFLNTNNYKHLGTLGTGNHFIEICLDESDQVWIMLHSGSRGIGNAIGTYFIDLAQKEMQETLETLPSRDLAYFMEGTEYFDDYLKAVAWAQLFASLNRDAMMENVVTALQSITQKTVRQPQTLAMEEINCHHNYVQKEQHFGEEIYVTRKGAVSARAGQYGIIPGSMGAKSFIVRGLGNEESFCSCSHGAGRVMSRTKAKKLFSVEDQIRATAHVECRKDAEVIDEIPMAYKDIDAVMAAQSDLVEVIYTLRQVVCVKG
Sequence of UniProt P37751 (P37751 whole entry): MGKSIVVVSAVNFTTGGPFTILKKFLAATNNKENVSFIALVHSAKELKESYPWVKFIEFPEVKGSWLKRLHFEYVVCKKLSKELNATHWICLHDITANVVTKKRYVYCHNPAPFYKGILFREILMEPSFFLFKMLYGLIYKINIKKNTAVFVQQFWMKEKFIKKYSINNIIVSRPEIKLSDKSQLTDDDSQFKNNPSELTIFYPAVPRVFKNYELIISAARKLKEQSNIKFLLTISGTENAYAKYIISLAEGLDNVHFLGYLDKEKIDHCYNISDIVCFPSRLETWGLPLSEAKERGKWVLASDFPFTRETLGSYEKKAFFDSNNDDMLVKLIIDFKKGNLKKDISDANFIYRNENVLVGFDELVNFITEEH
Sequence of UniProt P39407 (P39407 whole entry): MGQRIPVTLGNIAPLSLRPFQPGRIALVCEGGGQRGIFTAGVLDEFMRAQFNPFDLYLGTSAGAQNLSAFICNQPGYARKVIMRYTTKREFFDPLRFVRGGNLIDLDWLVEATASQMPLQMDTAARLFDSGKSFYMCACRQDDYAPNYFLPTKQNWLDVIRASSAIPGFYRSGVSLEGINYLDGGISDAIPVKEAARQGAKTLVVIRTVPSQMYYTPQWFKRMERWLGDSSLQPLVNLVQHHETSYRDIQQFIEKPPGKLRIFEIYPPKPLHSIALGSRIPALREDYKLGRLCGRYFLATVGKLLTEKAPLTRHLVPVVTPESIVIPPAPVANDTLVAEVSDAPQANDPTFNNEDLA
Sequence of UniProt P27126 (P27126 whole entry): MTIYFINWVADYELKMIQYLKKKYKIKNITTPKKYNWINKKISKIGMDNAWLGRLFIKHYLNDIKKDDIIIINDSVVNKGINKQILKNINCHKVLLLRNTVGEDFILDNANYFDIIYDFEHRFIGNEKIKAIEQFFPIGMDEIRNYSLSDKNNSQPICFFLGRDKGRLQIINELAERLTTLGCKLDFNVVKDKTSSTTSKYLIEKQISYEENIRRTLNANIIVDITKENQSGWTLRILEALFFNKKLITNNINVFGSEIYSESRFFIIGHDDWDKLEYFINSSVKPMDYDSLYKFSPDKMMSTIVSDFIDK
Sequence of UniProt P33940 (P33940 whole entry): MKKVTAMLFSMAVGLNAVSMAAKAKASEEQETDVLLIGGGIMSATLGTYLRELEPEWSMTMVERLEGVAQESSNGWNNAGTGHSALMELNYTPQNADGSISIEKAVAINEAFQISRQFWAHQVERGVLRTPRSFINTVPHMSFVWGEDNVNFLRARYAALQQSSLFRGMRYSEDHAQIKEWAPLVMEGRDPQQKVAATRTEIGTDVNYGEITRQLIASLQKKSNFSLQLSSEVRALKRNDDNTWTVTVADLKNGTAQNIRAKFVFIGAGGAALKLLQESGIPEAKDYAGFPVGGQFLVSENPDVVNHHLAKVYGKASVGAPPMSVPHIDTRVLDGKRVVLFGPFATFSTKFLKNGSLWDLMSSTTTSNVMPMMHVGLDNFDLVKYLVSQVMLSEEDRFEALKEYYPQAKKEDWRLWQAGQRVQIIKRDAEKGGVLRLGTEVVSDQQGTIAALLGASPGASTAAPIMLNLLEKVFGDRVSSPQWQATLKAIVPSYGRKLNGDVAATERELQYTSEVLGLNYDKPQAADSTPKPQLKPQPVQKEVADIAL
Sequence of UniProt P15254 (P15254 whole entry): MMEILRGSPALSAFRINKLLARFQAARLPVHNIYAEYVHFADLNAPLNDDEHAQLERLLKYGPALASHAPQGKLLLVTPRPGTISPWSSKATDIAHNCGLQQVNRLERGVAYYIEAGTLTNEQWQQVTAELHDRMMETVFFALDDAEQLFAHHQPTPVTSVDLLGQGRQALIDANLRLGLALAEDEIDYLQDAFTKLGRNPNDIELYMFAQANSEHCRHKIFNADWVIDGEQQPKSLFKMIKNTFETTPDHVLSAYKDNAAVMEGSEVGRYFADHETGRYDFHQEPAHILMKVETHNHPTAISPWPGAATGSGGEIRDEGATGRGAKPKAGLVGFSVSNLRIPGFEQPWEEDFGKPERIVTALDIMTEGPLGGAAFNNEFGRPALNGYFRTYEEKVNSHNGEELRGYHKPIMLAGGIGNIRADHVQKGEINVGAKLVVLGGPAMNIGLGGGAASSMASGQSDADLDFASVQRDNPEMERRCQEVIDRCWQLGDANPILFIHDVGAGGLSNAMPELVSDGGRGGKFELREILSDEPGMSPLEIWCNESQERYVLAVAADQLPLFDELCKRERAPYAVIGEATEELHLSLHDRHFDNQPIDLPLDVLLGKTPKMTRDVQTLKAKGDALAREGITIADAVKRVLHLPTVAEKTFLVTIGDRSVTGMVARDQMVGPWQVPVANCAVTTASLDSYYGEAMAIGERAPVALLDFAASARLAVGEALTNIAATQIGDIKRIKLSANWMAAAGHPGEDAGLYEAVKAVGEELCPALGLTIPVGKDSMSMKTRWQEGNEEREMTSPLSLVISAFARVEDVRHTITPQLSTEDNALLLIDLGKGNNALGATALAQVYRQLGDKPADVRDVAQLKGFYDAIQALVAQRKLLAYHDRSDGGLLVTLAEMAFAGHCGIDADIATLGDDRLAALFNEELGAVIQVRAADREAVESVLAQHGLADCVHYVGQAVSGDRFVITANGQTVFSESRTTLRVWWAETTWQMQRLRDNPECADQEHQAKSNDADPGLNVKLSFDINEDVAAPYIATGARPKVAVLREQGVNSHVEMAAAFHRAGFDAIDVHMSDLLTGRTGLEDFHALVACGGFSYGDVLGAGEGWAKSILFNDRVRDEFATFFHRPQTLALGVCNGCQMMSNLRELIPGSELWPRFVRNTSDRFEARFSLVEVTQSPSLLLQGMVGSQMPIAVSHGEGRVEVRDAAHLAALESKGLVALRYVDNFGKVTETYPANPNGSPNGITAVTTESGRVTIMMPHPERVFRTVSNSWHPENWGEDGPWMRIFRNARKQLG
Sequence of UniProt P77754 (P77754 whole entry): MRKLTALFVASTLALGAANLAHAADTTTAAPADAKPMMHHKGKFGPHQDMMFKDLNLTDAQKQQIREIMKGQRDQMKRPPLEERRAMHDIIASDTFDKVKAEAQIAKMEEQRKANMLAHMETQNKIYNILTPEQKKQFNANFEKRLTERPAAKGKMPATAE
Sequence of UniProt P27240 (P27240 whole entry): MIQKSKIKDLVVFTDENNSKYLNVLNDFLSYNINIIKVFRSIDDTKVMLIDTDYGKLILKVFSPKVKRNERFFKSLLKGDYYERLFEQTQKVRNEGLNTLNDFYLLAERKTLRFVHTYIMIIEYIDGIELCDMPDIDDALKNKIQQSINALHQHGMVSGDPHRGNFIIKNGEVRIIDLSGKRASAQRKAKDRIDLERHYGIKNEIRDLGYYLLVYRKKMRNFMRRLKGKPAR
Sequence of UniProt P71298 (P71298 whole entry): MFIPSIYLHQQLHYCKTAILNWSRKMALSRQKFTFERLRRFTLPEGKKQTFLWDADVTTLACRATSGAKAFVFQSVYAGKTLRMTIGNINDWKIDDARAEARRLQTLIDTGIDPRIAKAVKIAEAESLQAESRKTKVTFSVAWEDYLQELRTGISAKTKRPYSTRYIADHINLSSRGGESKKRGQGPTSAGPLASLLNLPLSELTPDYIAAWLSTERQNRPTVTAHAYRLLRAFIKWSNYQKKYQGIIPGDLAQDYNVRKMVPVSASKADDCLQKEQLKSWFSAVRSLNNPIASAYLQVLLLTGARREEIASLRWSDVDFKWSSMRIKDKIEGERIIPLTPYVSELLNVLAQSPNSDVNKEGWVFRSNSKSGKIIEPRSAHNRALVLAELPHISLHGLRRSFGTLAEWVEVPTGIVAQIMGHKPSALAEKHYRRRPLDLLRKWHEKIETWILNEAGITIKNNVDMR
Sequence of UniProt P23830 (P23830 whole entry): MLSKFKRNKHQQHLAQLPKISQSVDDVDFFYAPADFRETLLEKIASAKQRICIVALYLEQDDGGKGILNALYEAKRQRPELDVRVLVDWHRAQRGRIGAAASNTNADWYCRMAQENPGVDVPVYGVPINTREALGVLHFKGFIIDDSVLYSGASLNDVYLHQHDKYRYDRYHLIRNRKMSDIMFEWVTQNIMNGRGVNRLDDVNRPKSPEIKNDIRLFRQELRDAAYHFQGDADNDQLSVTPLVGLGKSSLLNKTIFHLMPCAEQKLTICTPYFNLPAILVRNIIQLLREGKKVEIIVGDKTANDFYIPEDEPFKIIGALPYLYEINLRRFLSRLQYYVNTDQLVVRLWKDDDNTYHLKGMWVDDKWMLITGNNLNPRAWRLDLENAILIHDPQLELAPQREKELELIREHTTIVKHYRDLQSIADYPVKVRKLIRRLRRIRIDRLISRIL
Sequence of UniProt P25539 (P25539 whole entry): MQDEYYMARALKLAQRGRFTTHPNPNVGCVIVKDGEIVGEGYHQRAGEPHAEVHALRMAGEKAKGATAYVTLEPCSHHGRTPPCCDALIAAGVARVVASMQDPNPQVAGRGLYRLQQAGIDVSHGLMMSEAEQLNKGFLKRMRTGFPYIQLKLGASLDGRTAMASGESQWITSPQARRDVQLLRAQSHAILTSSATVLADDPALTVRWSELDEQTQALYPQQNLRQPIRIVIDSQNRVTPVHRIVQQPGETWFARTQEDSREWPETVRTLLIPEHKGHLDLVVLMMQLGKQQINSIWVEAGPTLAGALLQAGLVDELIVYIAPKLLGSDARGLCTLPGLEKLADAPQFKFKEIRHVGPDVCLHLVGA
As to “UniProt P43340 (peptide sequence: KIQVTELDLYRR, peptide start residue: 34)”, the log2 fold change turned out to be 1.23. Then “UniProt P00959 (peptide sequence: HTIMVANLAPRK, peptide start residue: 630)”, with -0.728; and “UniProt P37751 (peptide sequence: SQLTDDDSQFK, peptide start residue: 183)”, with -0.401. Then “UniProt P13458 (peptide sequence: NQPDGNLQVPR, peptide start residue: 103)”, with -0.895.

With “UniProt P37177 (peptide sequence: VANIYDSLHPAMLR, peptide start residue: 636)”, the log2 fold change is 0.572. Then “UniProt P27126 (peptide sequence: IGMDNAWLGR, peptide start residue: 45)”, with -0.467.

Turning to “UniProt P77754 (peptide sequence: DLNLTDAQK, peptide start residue: 54)”, the log2 fold change is -0.35.

For “UniProt P46850 (peptide sequence: KDAEVIDEIPMAYK, peptide start residue: 368)”, the log2 fold change is -0.573. For the target “UniProt P37765 (peptide sequence: EIESIIEAGRVSVDGK, peptide start residue: 19)”, the log2 fold change was 0.997.

On to “UniProt P46837 (peptide sequence: AEDEAINVFAR, peptide start residue: 303)”, for which the log2 fold change was 0.79.

Take “UniProt P08390 (peptide sequence: AVDALAGQSAK, peptide start residue: 168)”: the log2 fold change worked out at 0.237. Next, “UniProt P0A8Y3 (peptide sequence: VVVLSNTNR, peptide start residue: 103)”: 0.564.

As for “UniProt P10346 (peptide sequence: IAEDGNPQVLIKNPPSQR, peptide start residue: 214)”, the log2 fold change was found to be 0.654. Then “UniProt P00954 (peptide sequence: QHLELSR, peptide start residue: 152)”, with -0.982; and “UniProt P33368 (peptide sequence: IINITSVHEHTPLPDASAYTAAK, peptide start residue: 135)”, with 0.894. Then “UniProt P36672 (peptide sequence: LRFVLNQPANARPK, peptide start residue: 33)”, with 0.581.

With “UniProt P39407 (peptide sequence: EFFDPLR, peptide start residue: 90)”, the log2 fold change worked out at 0.583. Then “UniProt P03817 (peptide sequence: FGAIGIGSR, peptide start residue: 85)”, with 0.339. Then “UniProt P27240 (peptide sequence: IKDLVVFTDENNSK, peptide start residue: 7)”, with -0.431.

For “UniProt P13035 (peptide sequence: IGLFMYDHLGK, peptide start residue: 103)”, the log2 fold change turned out to be 0.643. As for “UniProt P0AAS7 (peptide sequence: LEGWSESGAQAK, peptide start residue: 20)”, the log2 fold change was -0.938. In the case of “UniProt P13518 (peptide sequence: LYQKPAVTR, peptide start residue: 414)”, the log2 fold change turned out to be 0.793.

For “UniProt P25894 (peptide sequence: QRGISPAGLATSFEK, peptide start residue: 202)”, the log2 fold change came to 0.934.

With “UniProt P08192 (peptide sequence: FQIVSESPR, peptide start residue: 290)”, the log2 fold change was -0.913.

As for “UniProt P23837 (peptide sequence: EITEQYEGK, peptide start residue: 451)”, the log2 fold change is -1.72. Then “UniProt P15254 (peptide sequence: QALIDANLR, peptide start residue: 169)”, with -0.778; and “UniProt P36995 (peptide sequence: VTFSIESGAK, peptide start residue: 51)”, with -0.289; and “UniProt P56580 (peptide sequence: KIVYITAGTRPAIVDK, peptide start residue: 26)”, with 1.13.

As to “UniProt P09169 (peptide sequence: MPYIGLTGSYR, peptide start residue: 198)”, the log2 fold change amounted to 1.26. Then “UniProt P25539 (peptide sequence: LADAPQFK, peptide start residue: 342)”, with -0.381. Then “UniProt P33940 (peptide sequence: EYYPQAK, peptide start residue: 403)”, with -1.61; and “UniProt P37691 (peptide sequence: MTSNLFGMQK, peptide start residue: 128)”, with 0.503; and “UniProt P77735 (peptide sequence: LGMDYVDILQIHR, peptide start residue: 116)”, with -0.843. Then “UniProt P37744 (peptide sequence: KGFIDVEQVRK, peptide start residue: 261)”, with -0.836; and “UniProt P76909 (peptide sequence: SGLEGAFHQDPATLSGGQR, peptide start residue: 121)”, with 0.631; and “UniProt P23830 (peptide sequence: EALGVLHFK, peptide start residue: 132)”, with -0.891. For the target “UniProt P71298 (peptide sequence: QNRPTVTAHAYR, peptide start residue: 218)”, the log2 fold change is -1.54.
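Note: lysate desalted by size exclusion to strip endogenous ATP, peptide intensities built from DIA-NN precursor signals, and peptides missing any value discarded before comparison.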
